Assay outcomes (PubChem BioAssay)
Not all results are given here.
aSyn 5UTR act – Activators via SNCA 5'UTR binding, MLPCN; alpha-synuclein 5'UTR reporter, activators screen; activity score, % (tested at 7.5 µM), hits read low; hit rate 7.1% among 300,000; AID 1814, 2009; in the data active = activity score below about -60%
Numbers without * were called inactive.

SMILES | aSyn 5UTR act
Cc1ccc(NC(=O)Nc2cnccn2)cc1C | -68*
Cc1cc(N(C)/N=C/c2ccccc2)nc(-c2ccccc2O)n1 | -119*
Clc1ccc(-n2nnc(-c3ncc[nH]3)n2)cc1Cl | -171*
COc1cc(/C=N/NC(=O)CNc2n[nH]c(=O)[nH]c2=O)ccc1OCc1ccccc1 | -75*
CCSc1nnc(NC(=O)COc2ccccc2[N+](=O)[O-])s1 | -114*
COc1cc(/C=C2\CC(C(C)(C)C)C/C(=C\c3cc(OC)c(OC)c(OC)c3)C2=O)cc(OC)c1OC (stereo not drawn) | 80
Cc1nn(-c2nc3ccccc3[nH]2)c(=O)c2ccccc12 | 115
COc1ccc(C(=O)Nc2sc3c(c2C(=O)O)CC(C)(C)OC3)cc1 | 63
CN(C)c1ccc(N/C=C/C(=O)c2ccc(F)cc2)cc1 | -120*
CCCNC(=O)c1cc(-c2ccco2)on1 | -335*
Cc1ccc(-c2csc(C(C#N)=C3CCCC3)n2)cc1 | -236*
CC(C)C(NC(=O)C1CCCCC1)C(=O)Nc1ccc2c(c1)OCCO2 (stereo not drawn) | -66*
Cn1c(SCc2c(F)cccc2Cl)nnc1-c1cccs1 | -83*
O=C(O)c1ccccc1NN=C1CCCCC1 | -192*
O=C(Nc1ccc(O)cc1)c1ccc(NC(=O)c2cccs2)cc1 | -70*
Cc1ccc(-n2ncc3c(N4CCCC4)ncnc32)c(C)c1 | -114*
CC(C)(C)c1cnnn1-c1ccc(/C=N/Nc2ccc([N+](=O)[O-])cc2)cc1 | -95*
[O-]/C(=C(\C(=S)Nc1ccccc1F)[n+]1ccccc1)c1ccc(-c2ccccc2)cc1 | -71*
Cn1c(CCNC(=O)c2ccccc2)nc2cc(NC(=O)c3ccco3)ccc21 | -81*
O=C(Cc1ccc(Br)cc1)c1ccc(O)cc1O | -121*
c1ccc2sc(Nc3nc4cc5c(cc4s3)OCO5)nc2c1 | -264*
CC(=O)c1sc(Nc2nc3cc4c(cc3s2)OCO4)nc1C | -178*
C/C(=N\NC(=O)c1ccccc1)c1nc2ccccc2n1C | 62
COc1ccc(Nc2oc(COc3ccc(Cl)cc3)nc2C#N)cc1 | 91
O=c1c2c(nc3cc(-c4ccccc4)[nH]n13)CCS2 | -99*
SMILES | aSyn 5UTR act
O=C(Cc1ccccn1)c1ccc(Cl)cc1 | -164*
Cn1nc(-c2ccc(Cl)cc2)nc2c(=O)n(C)c(=O)nc1-2 | 110
C[C@@H]1[C@@H](Sc2ccccc2)CC(=O)O[C@@H]1c1ccc(-c2ccccc2)cc1 | -182*
CCOc1ccc(Nc2ncnc3c2nnn3Cc2ccccc2)cc1 | -79*
COc1cccc(Nc2nc(-c3sc(N)nc3C)cs2)c1 | -112*
Cc1cc(C)nc(-n2nc(C)c(Sc3ccc(F)cc3)c2N)n1 | -182*
CCc1nnc(NC(=S)Nc2ccccc2)s1 | -124*
C#CCSc1nnc(-c2cccc3ccccc23)o1 | -104*
Cc1ccccc1CSc1nnc(-c2ccccn2)n1C | -104*
O=C(Nc1nc(-c2cccs2)cs1)C1=COCCO1 | -173*
CCCOc1ccc(N2C(=O)CC(SCCN)C2=O)cc1 (stereo not drawn) | -71*
COc1ccc(OC)c2sc(N(CCN(C)C)C(=O)/C=C/c3cccs3)nc12 | 54
Cc1ccc(NC(=O)CSc2ccc(C(N)=O)cc2[N+](=O)[O-])cc1 | -67*
O=C(Nc1ccc2nc(-c3ccco3)[nH]c2c1)c1ccco1 | -118*
CC(C)NC(=O)CCCOc1ccc(Cl)cc1Cl | -68*
COc1ccccc1C(=O)NNC(=O)c1ccc(Cl)cc1 | -70*
O=C(O)c1ccc(/C=N/Nc2cccc(C(F)(F)F)c2)cc1 | -137*
COc1cc(OC)cc(C(=O)N=c2sc3ccccc3n2C)c1 | -149*
Cc1ccc(C(=O)Nc2nnc(-c3ccncc3)o2)cc1 | -82*
Cc1ccccc1-c1nnc(-c2ccccc2)o1 | -138*
Cc1ccc(NNC(=S)Nc2ccc(C(C)C)cc2)c(C)c1 | -145*
O=C(Nc1ccccc1)Nc1nc(-c2ccccc2)cs1 | -88*
O=C(c1ccc(F)cc1)n1ccc(-c2cnc(-c3ccccc3)s2)n1 | -124*
CC(C)SCCCCOc1ccc2ccccc2c1 | -112*
CC1CC(=O)c2cnc(Nc3ccccc3)nc2C1 (stereo not drawn) | -134*
SMILES | aSyn 5UTR act
COc1cc(/C=N/NC(=O)c2cc(-c3cccn3C)n[nH]2)cc(OC)c1OC | -71*
CC(C)c1ccc(-c2nc3ccccc3s2)cc1 | 98
C=C1C(=O)C=C2CN(C(=O)c3ccccc3)[C@@](Cc3ccc(F)cc3)(C(=O)OC)[C@@H]12 | 56
Cc1sc(NC(=O)c2ccco2)nc1-c1ccc2c(c1)CC(C)N2C(=O)C1CC1 (stereo not drawn) | -106*
c1ccc(N/N=C(\Cc2nc3ccccc3[nH]2)c2ccccc2)cc1 | -102*
CC1CN(Cc2csc(-c3ccc(Cl)cc3)n2)CC(C)O1 (stereo not drawn) | -105*
CN(C)S(=O)(=O)c1cccc(NC(=O)c2cc3ccccc3o2)c1 | -122*
CCC(=O)Nc1ccc(NC(=O)c2cccc(OC)c2)nc1 | -171*
